Compound activity from PubChem.
In the library only some 2.3% were active in any assay of this set; here they are far more common.
Nrf2 block: Nrf2 qHTS screen for inhibitors; A549 ARE-Fluc reporter, luciferase luminescence, 18-24 h; Potency, µM (highest dose often 46 µM), for inactives: at the highest dose activity change, negative = inhibition, hits mostly inhibitors; 360,000 tested, 2.1% active; further: potency means the concentration at half of the fitted maximal effect; on the % scale 0 is the no-effect control and ±100 the full control effect; nearly all actives have a fitted effect of over 60% in size
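Cells were seeded and rested 2 h, then exposed to compounds for 18-24 h. CellTiter-Fluor was read first as a viability measure. BugLite was added 15 min before the final luminescent read of ARE-luciferase activity in A549 cells.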
miR-21 act: qHTS Assay for Modulators of miRNAs and/orActivators of miR-21. AID 2288, 2010. Potency, µM (titrated, usually from 38.3 µM), inactives show top-dose activity change, positive = activation, most hits filed as activators. HeLa miR-21 FLuc reporter, luciferase, 48 h. 340,000 tested, under 10 active;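 further: % of control where 0% means no effect; miR-21 action dims this reporter so a rising signal means less miR-21 action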
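HeLa cells endogenously expressing miR-21, stably carrying CMV-driven firefly luciferase with a downstream miR-21 binding site, 2000 cells/well. Titrations up to approximately 40 uM, 48 hours; luciferase luminescence read.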
A549 tox: Nrf2 qHTS screen for inhibitors: counterscreen for cytotoxicity; A549 ARE-Fluc cells, CellTiter-Fluor viability, 18-24 h; Potency, µM (highest dose often 46 µM), for the others: at the highest dose activity change, negative = cytotoxicity, usual class: inhibitors; 390,000 tested, 0.16% active; AID 504648, 2011; further: potency means the concentration at half of the fitted maximal effect; on the % scale 0 is the no-effect control and ±100 the full control effect
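Cytotoxicity counterscreen: CellTiter-Fluor fluorescence was measured in A549 ARE_Fluc cells after 18-24 h of compound exposure in a concentration series. The subsequent BugLite luminescent read reports ARE-luciferase activity.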
Nrf2 ARE act: qHTS of Nrf2 Activators. AREc32 ARE-luciferase reporter (MCF7-derived line), luminescence, 24 h. Potency, µM (top dose mostly 46.1 µM), without a hit: top-dose activation, actives largely listed as activators. 410,000 tested, 0.31% active; further: potency means the concentration at half of the fitted maximal effect; % of control where 0% means no effect; nearly all actives have a fitted effect of over 65% in size
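Each well held 1000 AREc32 cells, which were incubated with compound for 24 hr at 37 deg C after overnight attachment, and ARE reporter activity was quantified by firefly luciferase luminescence.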
GRP78 ERSR act: qHTS for Inducers of the Endoplasmic Reticulum Stress Response (ERSR) in Human Glioma: qHTS | U87-MG GRP78 promoter luciferase reporter, 16 h | Potency, µM, without a hit: top-dose activation, usual class: activators | 420,000 tested, 0.02% active; further: potency means the concentration at half of the fitted maximal effect; series mostly up to about 76 µM; % of control where 0% means no effect; nearly all actives have a fitted effect of over 35% in size
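Stably transfected U87-MG human glioma cells carrying a GRP78-based luminescent sensor were seeded at 1000 cells/well, pin-dosed with compounds and incubated 16 h. Luciferase reagent was then added, and end-point luminescence was read after 10 min at room temperature.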
Mito fusion act: qHTS Assay for Small Molecule Inhibitors of Mitochondrial Division or Activators of Mitochondrial Fusion; S. cerevisiae fusion-defective mutant growth rescue, CellTiterGlo 48 h; Potency, µM (top dose mostly 46.1 µM), without a hit: at the top dose growth rescue (activation), most hits filed as activators; 320,000 tested, 0.23% active; further: potency means the concentration at half of the fitted maximal effect; % of control where 0% means no effect; nearly all actives have a fitted effect of over 45% in size
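Yeast fusion mutant, YPEG (non-fermentable carbon), compound, 48 h at 37C non-permissive; CellTiterGlo added, 10 min RT, luminescence read. Rescued growth = division inhibition.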
Active calls of the source: *; ? = inconclusive; nt = no result given; ! = not confirmed by another sample; [ ] = another dose, or the depositor's remark. The call rests on the fitted dose curve; in most records, active means well fitted curve in the direction sought with a large enough effect; inconclusive means small, poorly fitted or top-dose-only effect, or another doubt; inactive means no such curve, though single readings can be large; an effect the other way counts as inactive or inconclusive.

SMILES	Nrf2 block	miR-21 act	A549 tox	Nrf2 ARE act	GRP78 ERSR act	Mito fusion act
CC(=O)c1cn(CC(=O)Nc2ccccc2C)c2ccccc12	9.2µM*	11%	-6%	0%	-4%	12%
COc1cc(/C=N/N=C(\N)c2nonc2N)cc(OC)c1O	?	-45%	5%	7%	7%	-2%
CC(C)Cc1ccc(S(=O)(=O)Nc2ccc3[nH]c(=O)[nH]c3c2)cc1	18µM*	8%	0%	1%	-4%	6%
COC(=O)c1c(NC(=O)c2c(OC)cccc2OC)sc2c1C(C(=O)OC)CC2 (configuration not stated)	13µM*	-21%	?	4%	-1%	7%
Cc1ccc(C(=O)N2CCCC(C(=O)c3ccc(Oc4ccccc4)cc3)C2)cn1 (configuration not stated)	16µM*	26%	?	0%	-6%	17%
O=C(CN1C(=O)/C(=C/c2c(F)cccc2Cl)Oc2ccccc21)NCc1ccco1	nt	-1%	nt	nt	nt	9%
CCOc1ccc(-c2c(C(=O)N/N=C/c3sccc3C)nnn2-c2nonc2N)cc1	-5%	0%	-7%	-1%	-3%	5%
Cc1cccc(N2CCN(CC(=O)Nc3nccs3)CC2)c1C	16µM*	4%	-23%	0%	-4%	7%
COc1ccc2cc3cc(C(=O)NCc4ccco4)oc3nc2c1	5.2µM*	-3%	-25%	4%	-2%	-3%
O=C1NC[C@H](c2ccccc2)OC(=O)[C@@H](Cc2ccc(F)cc2)C/C=C\C[C@H]1CC(=O)N(CCO)Cc1ccccc1	?	nt	?	-6%	-8%	nt
CC(N=C1NS(=O)(=O)c2ccccc21)C(=O)NCc1ccc(F)cc1 (configuration not stated)	-2%	nt	6%	4%	-4%	nt
CN(Cc1ccccc1)C(=O)C1CCC(CNS(=O)(=O)c2cccc3cccnc23)CC1 (configuration not stated)	16µM*	5%	1%	5%	-3%	-3%
Cc1ccc(NC(=O)CSc2ccccc2)cc1S(=O)(=O)N1CCCCC1	23µM*	nt	-9%	0%	0%	25%
CCOC(=O)c1sc2nc(C)nc(NCc3ccc(Cl)cc3)c2c1C	18µM*	15%	-17%	5%	-3%	-21%
COC(=O)[C@]1(C)CCC[C@@]2(C)C3CC[C@@]4(C)C[C@]3(CCC21)CC(=O)N4Cc1ccc(OC)cc1 (some centres not stated)	15µM*	nt	-7%	0%	-1%	9%
O=C(/C=C/c1cc(Br)ccc1F)OCC(=O)N1CCCC1	0%	nt	-1%	11µM*	-1%	4%
COc1ccc(/C=N\NC(=O)c2ccccc2F)cc1COc1ccc(F)cc1	-15%	3%	1%	0%	-3%	-2%
CCN(CC)C(=O)CC(c1ccc(OC)cc1)c1c(O)cc(OC)cc1OC (configuration not stated)	14%	1%	0%	0%	-4%	-30%
COc1ccc2c(c1)c(CC(=O)Nc1ccccc1OC)c(C)n2C(=O)c1ccc(Cl)cc1	-22%	18%	-1%	3%	-3%	25%
Cc1ccc(-c2nnc(-c3ccc(NC(=O)Cc4cccs4)cc3)o2)cc1	9.2µM*	-4%	13µM*	0%	-3%	0%
CC(=O)c1cn(CC(=O)Nc2ccc(C)cc2)c2ccccc12	?	9%	-3%	4%	4%	1%
CC(C)(C)c1ccc(-c2noc(CCC(=O)NCC3CCCO3)n2)cc1 (configuration not stated)	0.58µM*	?	-4%	-2%	-11%	2%
CN(CCc1ccccc1)c1cc2c(c3c1ccn3C)C1CCC2C1 (configuration not stated)	nt	nt	nt	0%	-1%	nt
CCc1ccc(-n2c(=O)c3ccccc3n(Cc3ccccc3C#N)c2=O)cc1	10%	-5%	-2%	0%	-4%	nt
O=C(Nc1ccc(S(=O)(=O)N2CCCCC2)cc1)c1ccncc1	?	10%	-1%	0%	-4%	-1%
SMILES	Nrf2 block	miR-21 act	A549 tox	Nrf2 ARE act	GRP78 ERSR act	Mito fusion act
CC(=C/c1ccccc1)/C=N/NC(=O)c1ccc2nc[nH]c2c1	-10%	-42%	3%	0%	4%	-6%
O=C(NCc1ccccc1)C(=O)NCC1OCCN1S(=O)(=O)c1ccc([N+](=O)[O-])cc1 (configuration not stated)	-12%	0%	-1%	0%	0%	0%
O=C(CCSc1nc(-c2ccco2)cc(C(F)(F)F)n1)Nc1cccc(O)c1	5%	10%	3%	1%	-2%	nt
CCOC(=O)c1nc(Nc2ccccc2C)c2ccccc2n1	?	-9%	3%	2%	-1%	-6%
COCCCNC(=S)N1CCN(c2nc(-c3ccc(F)cc3)cs2)CC1	15µM*	19%	-1%	6%	5%	-8%
CCc1cccc(C)c1NC(=O)CSc1nc2ccc(N3C(=O)c4ccccc4C3=O)cc2s1	?	-2%	-6%	0%	-4%	1%
CCCc1c(O)nc(SC2CC(=O)N(c3ccc(OC)cc3)C2=O)[nH]c1=O (configuration not stated)	6%	-3%	-2%	0%	0%	-9%
O=C(O)CCC(=O)Nc1sc2c(c1C(=O)Nc1ccccc1)CCCCC2	14%	-23%	-1%	14µM*!	2%	5%
CC(C)[C@H](NC(=O)[C@@H]1CSSC[C@H](NC(=O)[C@H](CC(=O)O)NC(=O)[C@H](C)NC(=O)[C@@H](NC(=O)CNC(=O)[C@H](C)N)[C@@H](C)O)C(=O)N[C@@H](Cc2ccccc2)C(=O)N[C@@H](Cc2c[nH]c3ccccc23)C(=O)N[C@@H](CCCCN)C(=O)N[C@@H](Cc2ccc(O)cc2)C(=O)N1)C(=O)O	nt	nt	nt	nt	-1%	nt
Cc1cc(C)cc(Nc2nc(-c3ccc(S(=O)(=O)N4CCCC4)cc3)cs2)c1	?	26%	2%	-1%	-6%	5%
CCC(=O)N1N=C(c2c(-c3ccccc3)c3cc(Cl)ccc3[nH]c2=O)CC1c1ccco1 (configuration not stated)	23µM*	23%	?	3%	-4%	-1%
C=C(C)Cn1c(NCCC)nc2c1c(=O)n(C)c(=O)n2C	-23%	-2%	-1%	2%	-2%	-4%
C=CCn1cccc(C(=O)Nc2ccc(OCC)cc2)c1=O	12µM*	-21%	0%	4%	3%	-2%
O=C(N/N=C/C(Br)=C/c1ccccc1)C(O)c1ccccc1 (configuration not stated)	?	-29%	-4%	11µM*	5%	-14%
CCOC(=O)N1CCN(C(=O)c2oc3ccc(S(=O)(=O)N4CCCCC4)cc3c2C)CC1	?	9%	3%	-1%	-5%	4%
CCCC1NC(=S)N(C2CCCCC2)C1=O (configuration not stated)	9%	-9%	3%	2%	-5%	-4%
CC(C)C(=O)N1N=C(c2ccc(NS(C)(=O)=O)cc2)CC1c1cccs1 (configuration not stated)	-28%	-8%	?	3%	2%	6%
